From PubChem BioAssay AID793 (The Scripps Research Institute Molecular Screening Center, 2007)
About 1,400 (1%) of roughly 140,000 compounds were called active. Shown is part of a subset that was picked to be rich in actives. Unmarked numbers belong to inactive results. Rule as the data show it: active = inhibition above about 17%; inactive = the rest.

The compounds below were run against Neuropeptide Y receptor type 2 (Homo sapiens) (UniProt P49146) (assay: NPY-Y2 receptor antagonists, primary screen, cell-based (AID 793;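 also: 0% = vehicle with agonist challenge and 100% = reference antagonist with challenge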)). Conditions: NPY-Y2 expressing cells, antagonist mode; at 2.7 µM; stronger effect = higher value.
Sequence of Neuropeptide Y receptor type 2 (Homo sapiens) (P49146 whole entry, looked up): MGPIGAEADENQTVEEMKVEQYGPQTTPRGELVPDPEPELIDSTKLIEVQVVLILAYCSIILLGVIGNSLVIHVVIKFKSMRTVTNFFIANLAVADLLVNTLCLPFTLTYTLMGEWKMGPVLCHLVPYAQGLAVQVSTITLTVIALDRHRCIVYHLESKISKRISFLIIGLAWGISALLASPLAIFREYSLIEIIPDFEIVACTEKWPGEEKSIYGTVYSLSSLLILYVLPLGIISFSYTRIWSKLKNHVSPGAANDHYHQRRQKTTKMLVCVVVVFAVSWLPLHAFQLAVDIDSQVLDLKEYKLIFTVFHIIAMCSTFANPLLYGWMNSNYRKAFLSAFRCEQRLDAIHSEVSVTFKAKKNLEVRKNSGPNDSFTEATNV

SMILES | inhibition
C=CCOC(=O)C1=C(C)OC(N)=C(C#N)C1c1ccc(F)cc1 (stereo not drawn) | 7.81%
Cc1ccccc1OCC(=O)Nc1nc(C)c(C(=O)N(C)C)s1 | 5.58%
COc1ccc(NC(=O)c2cccc(NC(=O)c3ccco3)c2)c(OC)c1 | 3.21%
O=C(Nc1ccccc1)OCc1cn(-c2ccc(Cl)cc2)nn1 | 12%
OCC(CO)(CO)NCc1ccc(-c2ccccc2)cc1 | 4.54%
COc1ccc(-c2nn(-c3ccccc3)cc2C(=O)Nc2nccs2)cc1OC | 17.6% (active)
CCC(=O)Nc1nc2ccccc2n1Cc1ccccc1C | 3.41%
Brc1ccc(-c2csc(N/N=C/c3ccc4c(c3)OCO4)n2)cc1 | -1.38%
CC(NC(=O)c1cccc2ccccc12)c1ccc2c(c1)CCCC2 (stereo not drawn) | 5.32%
COc1ccc(C)c(Cn2c(-c3nonc3N)nc3ccccc32)c1 | 17.5% (active)
O=C(Oc1ccccc1)Oc1ccc2c(c1)oc(=O)c1ccccc12 | 23.1% (active)
Cc1ccc(NC(=O)CC2S/C(=N/N=C3\CCCc4ccccc43)NC2=O)cc1 (stereo not drawn) | -0.03%
COc1cc(Cl)c(C)cc1NC(=O)[C@@H]1CCCN1C(=O)c1cccs1 | 6.63%
CCOC(=O)c1ccc(N/C(=N/S(=O)(=O)c2ccccc2)c2ccccc2)cc1 | 0.02%
CCC[C@@H]1C[C@@]1(CCC)[C@@H](NC(=O)c1ccccc1)c1ccc(C(=O)OC)cc1 | 6.17%
CC(=O)Nc1nonc1-c1nc2ccccc2n1Cc1ccccn1 | 0.29%
CC(=O)c1c(Nc2ccccc2)sc(C(=O)c2ccccc2)c1C | 14.2%
COc1ccc(-c2csc3ncnc(Oc4ccc5c(C)cc(=O)oc5c4)c23)cc1 | 6.66%
Cc1cc(C)nc(NC(=O)c2cccc([N+](=O)[O-])c2)c1 | 2.05%
CCc1nc(Nc2ccc3nccnc3c2)c2oc3ccccc3c2n1 | -2.05%
Nc1nonc1-c1nc2ccccc2n1Cc1ccc(F)cc1 | 18.1% (active)
O=C(NCc1cccnc1)c1cccnc1Sc1ccc(Cl)cc1 | -0.63%
O=C(N/N=C/c1ccc(Br)o1)c1cncc(Br)c1 | 0.35%
COc1ccc(NC(C(=O)Nc2cccc(C(C)=O)c2)c2ccccc2)cc1 (stereo not drawn) | -1.54%
CCN1CCN(c2c(Cl)cccc2NC(=O)c2ccc(Br)o2)CC1 | 31.1% (active)
C/C(=C/C(=O)N1CCN(C)CC1)C(=O)O | 1.55%
CCCC(O)(CCC)C(=O)NN(C(=O)CCl)c1cccc(C)c1 | 8.32%
COc1ccc(CCNC(=O)CSc2nnc(-c3cccc(F)c3)o2)cc1OC | -1.35%
